Laboratory results from the supplement of paper PMC6555819.

system: RARb homodimer (NR concentration 270 nM); test: PBM binding z-score (relative to random genomic background probes); higher = stronger binding; sequences stand for … in GC…GCGATTGACAGCGTAGAATGAAGG
Outline: (§1)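 Probes were double-stranded and carried 34-nt variable regions with direct-repeat seeds, single-nucleotide variants, half-site ablations and random human genomic background sequences, printed on custom Agilent 4×180K protein-binding microarrays. Arrays were incubated 1 h with ligand-free nuclear receptor dimers in PBS pH 7.4, 2% milk, 0.02% Triton X-100, 1 mM DTT, 0.2 mg/mL BSA and 0.4 mg/ml salmon testes DNA. Antibodies against each partner (one per run) detected binding, and scanned fluorescence was regression-normalized. Binding z-scores use the random background probes as reference.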

Sequence | PBM binding z-score
CCGACTGGGGCATAAGGCTACCATAAGCCAGCCC | 0.172
TCTCGTAGATCAGCAGGTTAAGAAAGCTGGCCAA | -0.209
CGTCCAAGGTCAGAGGGGTCAGTGAATGCCGAGT | 5.33
CCGACTGGGGCAGTAAGGTTACCATACCATCCGG | 1.56
TGAATGAGGTTATAAGATCACGGAACGTTGCAAA | 0.253
ACAGACAGGTGAGTGAAGGTAACTCCGCTGGACG | 0.202
GATACAGGGTCAAGGCCAGAGTTCGCGTATTGAT | 4.11
TCTATTAGTTGATTAGGGCAAACGAAACAGCGGA | 0.43
TCCAGTTGGTCAAAGGTCACACACTCGAAATGCG | 4.95
TCTGCTAGGTAAGTTGGTCAGCTAACGAGCTGCC | -0.545
TCATATAAGTAAACAGGTGAAAGTCCGTAAGTTA | 0.596
TAGCCTAGGTCTTTCAGGGGCCAGTATAGAAAGC | 0.423
GTCCCAAGGTGAATAGGTCGTTGATGAGTAGGCG | 2.13
TCTTGTAGATCAGCAGGTTAAGAAGGCTGGCCAA | 0.175
TCATATAGGTAAACAGGTGTAAGTCCGTAAGTTA | 0.165
AGAATGAGGTTGTTAAGATCAGGGAATTGCGGTC | 0.126
AATACAGGCTCACTAGGCCAGAGTAGGTACGAAT | -0.345
GCGTACGGGTCAAAGGTTATAGCATGAATAGAAT | 3.14

system: RARg:RXRa (NR concentration 270 nM, RXRa partner concentration 90 nM); test: as above
Outline: as §1

Sequence | PBM binding z-score
AGTCAAAGTTCATCCAGGTAACGTAAGATATGCT | 5.56
CCGACTGGGGCTGAAAGGTTACCATACCATCCGG | 1.33
GCGACTGGGGCATCAGCACGTTACCATAACTTAA | 0.0207
ATATGTAGGTTATCGGGTCATTCCGTTTGCGCAT | 3.32
CGTCAAAGTTCAGCTAAGGTAACGTAAAGCACGC | 4.28
CCTACTGGGCCATCAGGTCATTGAAATCAACGTT | 1.85
CCTCGGAGGACAACAGGAGGTCAGAGCAGCCAGA | 3.56
CCGACTGCGGCAAAGGTTACCATACTCAGTACGA | 1.43
TGATATAGGTAATACAGGTGAAAGTCGGCATCTA | 0.793
CGTCCAAGGTGAGCAGGTCAGTGAAAGCGACGTG | 2.24
CCTACTGGGCCAAAAAAGTCATTGATGCCGATAA | -0.155
GCAGACAGGTGAAAGGCAGGTAACTCAGGGTGGC | 0.314
CCAGACAGGTGAGAAGGTAGCTCAGCCTCGATTA | 0.0158
CGTCCAAGGTCAGAGAGGTCAGTTAATGCCGAGT | 6.43
ATCGAAAGGTCGAGGTGAGTACAGAGAAAGGGAA | 4.39
GCATATAGGTAATACAAGGAGAAAGTCCGATTGT | 0.152
TCGTGTAGATCAAAGGTTAAGAAAGCCGAAGCCT | 1.76
CTCGAAAGGTTGGTTGAGGTGAGTATACGGATAA | 0.599
CAAACTAGGTCAAGGTCGAAGTCGGTTTGTGCCA | 4.38
ATATGTAGGTTGGCTGGGGTCATTCAGACTAGGC | 3.5

Sequence | PBM binding z-score
TCTTGTAGATCATCAGGTTAAGAAAGCTGGCCAA | 0.0917
CGTCCAAGGTCAAAGGTTAGTGAAGAGATGACGG | 7.04
CCGACTGGGGCATAAGGCTACCATAAGCCAGCCC | -0.0263
TCTCGTAGATCAGCAGGTTAAGAAAGCTGGCCAA | -0.0899
CGTCCAAGGTCAGAGGGGTCAGTGAATGCCGAGT | 6.54
CCGACTGGGGCAGTAAGGTTACCATACCATCCGG | 0.667
TGAATGAGGTTATAAGATCACGGAACGTTGCAAA | 2.04
ACAGACAGGTGAGTGAAGGTAACTCCGCTGGACG | 0.0663
GATACAGGGTCAAGGCCAGAGTTCGCGTATTGAT | 5.64
TCTATTAGTTGATTAGGGCAAACGAAACAGCGGA | 0.388
TCCAGTTGGTCAAAGGTCACACACTCGAAATGCG | 7.17
TCTGCTAGGTAAGTTGGTCAGCTAACGAGCTGCC | -0.54
TCATATAAGTAAACAGGTGAAAGTCCGTAAGTTA | 0.357
TAGCCTAGGTCTTTCAGGGGCCAGTATAGAAAGC | 0.873
GTCCCAAGGTGAATAGGTCGTTGATGAGTAGGCG | 2.88
TCTTGTAGATCAGCAGGTTAAGAAGGCTGGCCAA | 0.0178
TCATATAGGTAAACAGGTGTAAGTCCGTAAGTTA | 0.307
AGAATGAGGTTGTTAAGATCAGGGAATTGCGGTC | 0.00616
AATACAGGCTCACTAGGCCAGAGTAGGTACGAAT | -0.402
GCGTACGGGTCAAAGGTTATAGCATGAATAGAAT | 6.99

system: RARg homodimer (NR concentration 270 nM); test: as above
Outline: as §1

Sequence | PBM binding z-score
AGTCAAAGTTCATCCAGGTAACGTAAGATATGCT | 5.81
CCGACTGGGGCTGAAAGGTTACCATACCATCCGG | 0.724
GCGACTGGGGCATCAGCACGTTACCATAACTTAA | 0.311
ATATGTAGGTTATCGGGTCATTCCGTTTGCGCAT | 2.35
CGTCAAAGTTCAGCTAAGGTAACGTAAAGCACGC | 5.29
CCTACTGGGCCATCAGGTCATTGAAATCAACGTT | 2.14
CCTCGGAGGACAACAGGAGGTCAGAGCAGCCAGA | 3.45
CCGACTGCGGCAAAGGTTACCATACTCAGTACGA | 1.07
TGATATAGGTAATACAGGTGAAAGTCGGCATCTA | 0.583
CGTCCAAGGTGAGCAGGTCAGTGAAAGCGACGTG | 2.37
CCTACTGGGCCAAAAAAGTCATTGATGCCGATAA | 0.0325
GCAGACAGGTGAAAGGCAGGTAACTCAGGGTGGC | -0.0429
CCAGACAGGTGAGAAGGTAGCTCAGCCTCGATTA | -0.00904
CGTCCAAGGTCAGAGAGGTCAGTTAATGCCGAGT | 7.24
ATCGAAAGGTCGAGGTGAGTACAGAGAAAGGGAA | 4.17
GCATATAGGTAATACAAGGAGAAAGTCCGATTGT | 0.156
TCGTGTAGATCAAAGGTTAAGAAAGCCGAAGCCT | 0.92
CTCGAAAGGTTGGTTGAGGTGAGTATACGGATAA | 0.684
CAAACTAGGTCAAGGTCGAAGTCGGTTTGTGCCA | 5.12
ATATGTAGGTTGGCTGGGGTCATTCAGACTAGGC | 2.19

Sequence | PBM binding z-score
TCTTGTAGATCATCAGGTTAAGAAAGCTGGCCAA | -0.23
CGTCCAAGGTCAAAGGTTAGTGAAGAGATGACGG | 6.48
CCGACTGGGGCATAAGGCTACCATAAGCCAGCCC | 0.171
TCTCGTAGATCAGCAGGTTAAGAAAGCTGGCCAA | -0.67
CGTCCAAGGTCAGAGGGGTCAGTGAATGCCGAGT | 7.18
CCGACTGGGGCAGTAAGGTTACCATACCATCCGG | 0.917
TGAATGAGGTTATAAGATCACGGAACGTTGCAAA | 1.23
ACAGACAGGTGAGTGAAGGTAACTCCGCTGGACG | 0.259
GATACAGGGTCAAGGCCAGAGTTCGCGTATTGAT | 5.19
TCTATTAGTTGATTAGGGCAAACGAAACAGCGGA | 0.663
TCCAGTTGGTCAAAGGTCACACACTCGAAATGCG | 6.07
TCTGCTAGGTAAGTTGGTCAGCTAACGAGCTGCC | -0.71
TCATATAAGTAAACAGGTGAAAGTCCGTAAGTTA | 0.421
TAGCCTAGGTCTTTCAGGGGCCAGTATAGAAAGC | 0.295
GTCCCAAGGTGAATAGGTCGTTGATGAGTAGGCG | 1.42
TCTTGTAGATCAGCAGGTTAAGAAGGCTGGCCAA | -0.229
TCATATAGGTAAACAGGTGTAAGTCCGTAAGTTA | 0.308
AGAATGAGGTTGTTAAGATCAGGGAATTGCGGTC | -0.0271
AATACAGGCTCACTAGGCCAGAGTAGGTACGAAT | -0.0557
GCGTACGGGTCAAAGGTTATAGCATGAATAGAAT | 4.57
